Screening data as filed in PubChem BioAssay.
Compounds with a hit are over-represented: about 9.3% of the library has one in this group of screens.
M1 ag – activates the M1 muscarinic receptor | CHO-M1 cells, Fluo-4 calcium fluorescence, agonist mode; active compounds read high | B-score at 10 µM | actives 3% (n = 64,000);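 active means fluorescence rise, raw or as B-score row- and column-corrected plate score, outside the 99.7% band of its plate's samples, either direction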
Htt clearance – compounds clearing mutant huntingtin protein | actives 0.42% (n = 47,000) | inhibition, % at 1.5 µM | AID 853 | HeLa Exon1htt(103Q)mCFP, aggregate imaging; zero = plate's median compound well;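 active means inhibition of aggregate fluorescence above about 70%, also judged a hit by eye on the cell image, limit read from the data, passing the limit was not always enough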;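 further: cells exposed to compound for three days before fixation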
M1 antag – M1 muscarinic receptor (rat) antagonism. P08482. actives 3.4% (n = 64,000). CHO-M1 cells, Fluo-4 calcium, ACh EC80 antagonist mode; active compounds read low. B-score at 10 µM;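 active means calcium fluorescence response, raw or row-and-column corrected B-score, differing from the plate sample mean either way at a set confidence level, mostly lower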
Target sequence (P08482 whole entry, looked up): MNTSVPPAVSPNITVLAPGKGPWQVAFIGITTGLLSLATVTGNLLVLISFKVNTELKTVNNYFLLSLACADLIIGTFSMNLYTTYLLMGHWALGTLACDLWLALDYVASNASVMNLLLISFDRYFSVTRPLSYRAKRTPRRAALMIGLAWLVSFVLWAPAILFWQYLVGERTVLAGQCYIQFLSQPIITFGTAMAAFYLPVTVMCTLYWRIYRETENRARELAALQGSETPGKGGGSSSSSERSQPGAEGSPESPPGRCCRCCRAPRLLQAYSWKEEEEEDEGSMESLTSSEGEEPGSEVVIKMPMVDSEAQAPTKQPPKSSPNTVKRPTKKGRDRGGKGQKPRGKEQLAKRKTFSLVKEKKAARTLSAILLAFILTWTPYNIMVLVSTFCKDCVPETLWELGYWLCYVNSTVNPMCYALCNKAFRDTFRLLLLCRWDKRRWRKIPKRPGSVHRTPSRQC
A340 absorber – compounds absorbing at 340 nm; compound absorbance at 340 nm, fold over control; fold change at 10 µM; 65,000 tested, under 10 active;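 active means at 10 µM dose, initial 340 nm absorbance at least 2 fold that of control wells; inactive means change under 2 fold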;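 further: initial absorbance extrapolated from kinetic A340 decline of NADH oxidation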
NADH coupling – inhibition of NAD/NADH coupling enzymes, library profiling. coupled PK/LDH NADH assays, four targets. IC50, µM (doses to about 10 µM). actives 0.02% (n = 65,000). AID 774;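 active means single-dose screening hits from any of four coupled enzyme assays that gave an IC50 when retested across doses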;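 further: the DPM-DC format reads NADH fluorescence rather than 340 nm absorbance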
Autofluor 339 – intrinsic fluorescence of library compounds, ex339/em460 – biochemical, MLSMR library, data from DPM-DC assay, artefact control, profiling panel; compound autofluorescence, ex339/em460 nm, NADH buffer; active compounds read high; 1 = no-compound wells, NADH background; fluorescence fold increase at 10 µM; actives 5.5% (n = 65,000); AID 709;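 active means at 10 µM, mean starting fluorescence two-fold or more over control wells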;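 further: signal is the first read of a kinetic run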
Of the large screens only hits and unclear results are named; the others gave an inactive call.

Cc1cc(N)n(-c2ccccc2)n1	none
CCCn1c2c(c(O)c(C(=O)NCCCN(CC)CC)c1=O)CCCC2	Htt clearance 74 (no result: M1 ag, M1 antag, A340 absorber, NADH coupling, Autofluor 339)
Cc1ccsc1C(C(=O)NC1CCCCC1)N(C(=O)c1csnn1)C1CC1 (configuration not stated)	none
Cc1c(NC(=O)CSc2ccccc2C(=O)Nc2cccnc2)c(=O)n(-c2ccccc2)n1C	none (no result: Htt clearance)
COc1ccccc1CNC(=O)c1cnc2sccn2c1=O	none (no result: Htt clearance)
Cc1cc(NC(=O)c2cc(-c3cccnc3)nc3c(C)c(C)ccc23)no1	Autofluor 339 2.89
O=C(Cn1c(=O)oc2cc(S(=O)(=O)N3CCCCCC3)ccc21)NC1CCCCC1	none (no result: Htt clearance)
COc1ccccc1C(CC(N)=O)c1ccco1 (configuration not stated)	none (no result: M1 ag, M1 antag, A340 absorber, NADH coupling, Autofluor 339)
C/C(NCCN1CCOCC1)=C(\C#N)C(N)=O	none (no result: Htt clearance)
CCOC(=O)C1CCCN(c2nc3ccccc3nc2C(C#N)C(=O)NCc2ccccc2)C1 (configuration not stated)	M1 ag 21 (no result: Htt clearance)
Cc1c(NC(=O)c2cc3nc(-c4ccc(Cl)cc4)cc(C(F)(F)F)n3n2)c(=O)n(-c2ccccc2)n1C	none (no result: M1 ag, M1 antag, A340 absorber, NADH coupling, Autofluor 339)
c1ccc2[nH]c(CSc3ncnc4c3oc3ccccc34)nc2c1	Htt clearance 74.8
COCCn1c(=O)[nH]c2cc(C(=O)NCCN3CCN(c4ccc(OC)cc4)CC3)ccc2c1=O	none
COC(=O)c1cc(-c2c(C)oc3cc(OC)ccc3c2=O)c(C)o1	none (no result: Htt clearance)
COC(=O)CCC(=O)Nc1cccc(Br)c1	none (no result: Htt clearance)
CCSc1nc(-c2ccc(OC)cc2)n(-c2nc3ccccc3s2)n1	none
O=C(CCN1C(=O)c2ccccc2C1=O)Nc1ccc(-c2nc3ccccc3o2)cc1	none (no result: Htt clearance)
COC(=O)c1ccc(C2C(C#N)=C(C)NC3=C2C(=O)CC(C)(C)C3)cc1 (configuration not stated)	Autofluor 339 4.7 (no result: Htt clearance)
Clc1ccc(OCc2nnc(-c3ccccc3Br)o2)c(Cl)c1	none
COc1ccc(NC(=O)c2cc(-c3ccccc3OC)on2)cc1	none (no result: Htt clearance)
CCOC(=O)c1ccc2[nH]c(C)c(CCC(C)=O)c(=O)c2c1	Autofluor 339 2.1
Cc1cc(C)n2nc(S(=O)(=O)NC3CCCCC3)nc2n1	none (no result: Htt clearance)
O=C(CSc1nnnn1C1CCCCC1)NCCc1ccccc1	none (no result: Htt clearance)
CCc1cc2c(=O)c(-c3nc4ccccc4n3C)c(C)oc2c(CN2CCOCC2)c1O	Autofluor 339 2.1
CCOC(=O)c1c(C2COc3ccccc3O2)csc1NC(=O)c1ccco1 (configuration not stated)	Autofluor 339 3.17
C=C(C)CSc1nc(N)c2c(C)c(C)sc2n1	none (no result: Htt clearance)
CCN(C(=O)c1coc(=O)c(Br)c1)c1ccc2c(c1)OCO2	Autofluor 339 3.4 (no result: Htt clearance)
CCC(CC)C(=O)Nc1ccccc1NC(C)=O	none (no result: Htt clearance)
Cc1ncc(CO)c2cc(C(N)=O)c(=Nc3ccccc3)oc12	none
Cn1c(=O)c2c(-c3ccccc3)n(-c3ccccc3O)cc2n(C)c1=O	Autofluor 339 2.2
CSc1ccc(/C=N\NC(=O)CNc2ccc(C)cc2)cc1	none (no result: M1 ag, M1 antag, A340 absorber, NADH coupling, Autofluor 339)
O=C(O)c1ccc(Br)c(S(=O)(=O)N2CCCC2)c1	none
CCCc1[nH]nc2c1C(c1ccc(O)c(OC)c1)C(C#N)=C(N)O2 (configuration not stated)	none
CCOC(=O)c1ccc2[nH]c(C)cc(=O)c2c1	Autofluor 339 2.1 (no result: Htt clearance)
Cc1ccc(CNC(=O)C2CCCN(c3nc4ccccc4o3)C2)cc1 (configuration not stated)	none (no result: Htt clearance)
Cc1ccc2oc(=O)c3cc(C(=O)N4CCN(c5ncccn5)CC4)sc3c2c1	Autofluor 339 2.1 (no result: Htt clearance)
CCOc1ccc(S(=O)(=O)Nc2ccccc2C(=O)NCC2CCCO2)cc1 (configuration not stated)	Autofluor 339 2.14
O=c1cc(CSc2nnc(COc3ccccc3Cl)o2)nc2sccn12	none (no result: Htt clearance)
COc1ccc(OC)c(C2=Nn3c(nnc3-c3cc(OC)c(OC)c(OC)c3)SC2)c1	M1 ag 3.3 (no result: Htt clearance)
CCSC1=C(C#N)C(c2cccc(Br)c2)CC(=O)N1 (configuration not stated)	M1 antag 11 (no result: Htt clearance)
CCOc1ccc(Nc2c3c(nc4ncnn24)CC(C)CC3)cc1 (configuration not stated)	M1 antag 2.4 (no result: Htt clearance)
Cc1ccc(Cl)c(OCC(=O)Nc2ccc3c(c2)OCCO3)c1	M1 ag 4.32
Cc1sccc1C1C(C#N)=C(N)SC(N)=C1C#N	M1 ag 130 (no result: Htt clearance)
Nc1c2c(nc3ccn(Cc4ccccc4)c(=O)c13)CCC2	none
CCOC(=O)CC(=O)CSc1nc2c(cc1C#N)CCCCCC2	Autofluor 339 2.4 (no result: Htt clearance)
CCN1CCn2c3c(c4cc(Cl)ccc42)CCCC31 (configuration not stated)	M1 antag 1.8
CCOC(=O)c1ccccc1NC(=O)CSc1nnnn1C1CCCCC1	none (no result: Htt clearance)
O=c1[nH]c(/C(=N\O)c2ccccc2)no1	none (no result: Htt clearance)
COc1cc(NC(=O)NCc2ccncc2)cc(OC)c1OC	none
Cc1cc(Cl)c(S(=O)(=O)N2CCCCCC2)cc1OCC(N)=O	none
COC(=O)CCn1nnc(-c2ccc(C(C)C)cc2)n1	Autofluor 339 2.95
CCOCCCn1c(C)nc2c(c1=O)c1nc3ccccc3nc1n2CCC1=CCCCC1	Autofluor 339 3 (no result: Htt clearance)
COCCCn1c2nc3ccccc3nc2c2c(=O)n(CC3CCCO3)cnc21 (configuration not stated)	Autofluor 339 2.3 (no result: Htt clearance)
CC1(C)Cc2[nH]c(=O)c(C#N)cc2CS1	none (no result: Htt clearance)
CCCCN(CC)C(=O)c1ccc(Cl)c(Cl)c1	none
CCN1CCN(c2ncnc3c2cnn3-c2ccc(Cl)cc2)CC1	M1 antag -1.4 (no result: Htt clearance)
CCOC(=O)C1CCN(c2nc3cc(OC)ccc3cc2C#N)CC1	Autofluor 339 2.1
CCOc1ccccc1-c1nc(C(N)=O)c2[nH]c(=O)n(-c3ccccc3)c2n1	Autofluor 339 3 (no result: Htt clearance)
CCOC(=O)CNc1c(-c2ccc(F)cc2)nc2cnccn12	Autofluor 339 2.3 (no result: Htt clearance)
Cc1ccc(OCC(=O)OCC(=O)c2c(N)n(C)c(=O)n(C)c2=O)cc1C	none (no result: M1 ag, M1 antag, A340 absorber, NADH coupling, Autofluor 339)
COc1ccc(OC)c(C2=Nn3c(nnc3-c3ccncc3)SC2)c1	none (no result: Htt clearance)
COc1ccccc1-c1nc(C(N)=O)c2[nH]c(=O)n(-c3cccc(C)c3)c2n1	Autofluor 339 3.9 (no result: Htt clearance)
CC(Sc1cccc(C(F)(F)F)c1)C(=O)NC(N)=O (configuration not stated)	none (no result: Htt clearance)
COc1ccc2oc(C(=O)c3ccccc3)c(N)c2c1	none (no result: M1 ag, M1 antag, A340 absorber, NADH coupling, Autofluor 339)
COc1ccc2[nH]c(=O)c(CN(Cc3ccco3)Cc3nnnn3Cc3ccccc3)cc2c1	Autofluor 339 2.3
CC1CCCCN1C(=O)CSc1nnc(CSc2ncccn2)n1C (configuration not stated)	none (no result: M1 ag, M1 antag, A340 absorber, NADH coupling, Autofluor 339)
